Data reported in the supplement of paper PMC10849652.
The full data set covers some 7,900 targets. This sample favours those with a hit. About 0.6% of all pairs of compound and target were hits. Values without a mark were called inactive.

Columns and labels:
Assay in all cases: log2 fold change, soluble protein after heating vs DMSO (PISA); higher = thermal stabilisation; K562 cells, 10 uM, 30 min; active = over 0.2 and 3.5 SD of the protein, either way, in both replicates (recomputed)
[1] = compound: CC[C@@H]1C(=O)N(C)c2cnc(Nc3ccc(C(=O)NC4CCN(C)CC4)cc3OC)nc2N1C1CCCC1
Summary of the method: (§1)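 Aliquots of K562 cells (2×10^6 cells/mL) treated with 10 μM compound for 30 min were heated for 3 min over 48°C-58°C. After pooling and extraction in PBS with 0.5% NP-40 at 4°C, soluble protein from a 21,000xg, 90 min spin was quantified by TMTpro 16plex LC-MS/MS with channel sums equalised. Thermal stability is expressed against control samples, from duplicates, as a log2 fold change.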

volasertib = compound: CC[C@@H]1C(=O)N(C)c2cnc(Nc3ccc(C(=O)N[C@H]4CC[C@H](N5CCN(CC6CC6)CC5)CC4)cc3OC)nc2N1C(C)C [volasertib]
Summary of the method: as §1

[2] = compound: CC[C@H](C)N1C=C(C2=C(C=C(C=C21)C3=CN=C(C=C3)N4CCNCC4)C(=O)NCC5=C(C=C(NC5=O)C)C)C
Summary of the method: as §1

epoxomicin = compound: CC[C@H](C)[C@@H](C(=O)N[C@@H]([C@@H](C)O)C(=O)N[C@@H](CC(C)C)C(=O)[C@]1(CO1)C)NC(=O)[C@H]([C@@H](C)CC)N(C)C(=O)C [epoxomicin]
Summary of the method: as §1

[3] = compound: CCn1c(C(=O)N(C2CC2)C2CC2)cc2c3c(ncn3C)c(Nc3cc(C)n(C)n3)nc21
Summary of the method: as §1

[4] = compound: CCn1cc(-c2ccnc3[nH]c(-c4cccc(CN(C)C)c4)cc23)c(-c2ccc(NC(=O)N(C)C)cc2)n1
Summary of the method: as §1

[5] = compound: CN(C)CC(=O)Nc1ccc2[nH]c(=O)c3ccccc3c2c1
Summary of the method: as §1

rosiglitazone = compound: CN(CCOC1=CC=C(C=C1)C[C@H]2C(=O)NC(=O)S2)C3=CC=CC=N3 (racemic) [rosiglitazone]
Summary of the method: as §1

[6] = compound: CN1C2=C(C3=C1C(=O)N(N=C3)CC4=CC(=CC=C4)N)SC(=C2)S(=O)C
Summary of the method: as §1

[7] = compound: CN1CCC(CNc2ccc3ncc(-c4cccc(OC(F)(F)F)c4)n3n2)CC1
Summary of the method: as §1

saracatinib = compound: CN1CCN(CCOc2cc(OC3CCOCC3)c3c(Nc4c(Cl)ccc5c4OCO5)ncnc3c2)CC1 [saracatinib]
Summary of the method: as §1

sotrastaurin = compound: CN1CCN(c2nc(C3=C(c4c[nH]c5ccccc45)C(=O)NC3=O)c3ccccc3n2)CC1 [sotrastaurin]
Summary of the method: as §1

alvocidib = compound: CN1CC[C@H](c2c(O)cc(O)c3c(=O)cc(-c4ccccc4Cl)oc23)[C@H](O)C1 [alvocidib]
Summary of the method: as §1

Tubastatin A = compound: CN1CCc2c(c3ccccc3n2Cc2ccc(C(=O)NO)cc2)C1 [Tubastatin A]
Summary of the method: as §1

[8] = compound: CNC(=O)C1=CC=CC=C1NC2=NC(=NC=C2Cl)NC3=C(C=C(C=C3)N4CCOCC4)OC
Summary of the method: as §1

defactinib = compound: CNC(=O)c1ccc(Nc2ncc(C(F)(F)F)c(NCc3nccnc3N(C)S(C)(=O)=O)n2)cc1 [defactinib]
Summary of the method: as §1

rucaparib = compound: CNCc1ccc(-c2[nH]c3cc(F)cc4c3c2CCNC4=O)cc1 [rucaparib]
Summary of the method: as §1

[9] = compound: CNc1nc(-c2ccc3c(N)n[nH]c3c2)cc(N2C[C@@H](C(=O)NC3CCCCC3)CC[C@H]2C)n1
Summary of the method: as §1

encorafenib = compound: COC(=O)N[C@@H](C)CNc1nccc(-c2cn(C(C)C)nc2-c2cc(Cl)cc(NS(C)(=O)=O)c2F)n1 [encorafenib]
Summary of the method: as §1

[10] = compound: COC(=O)[C@H](CCSC)NC(=O)C1=C(C=C(C=C1)NC[C@H](CS)N)C2=CC=CC=C2
Summary of the method: as §1

Sequence of UniProt Q969V5 (Q969V5 whole entry, looked up): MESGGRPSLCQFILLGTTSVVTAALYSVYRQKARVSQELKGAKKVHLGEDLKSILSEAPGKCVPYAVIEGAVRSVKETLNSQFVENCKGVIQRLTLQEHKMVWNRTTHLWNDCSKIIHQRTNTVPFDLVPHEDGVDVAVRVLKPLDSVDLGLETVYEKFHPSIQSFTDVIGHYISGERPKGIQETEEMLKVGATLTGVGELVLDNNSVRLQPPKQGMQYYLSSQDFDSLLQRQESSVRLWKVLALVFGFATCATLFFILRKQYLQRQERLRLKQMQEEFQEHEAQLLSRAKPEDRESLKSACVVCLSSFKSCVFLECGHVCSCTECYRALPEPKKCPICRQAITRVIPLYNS
Sequence of UniProt Q96DE0 (Q96DE0 whole entry, looked up): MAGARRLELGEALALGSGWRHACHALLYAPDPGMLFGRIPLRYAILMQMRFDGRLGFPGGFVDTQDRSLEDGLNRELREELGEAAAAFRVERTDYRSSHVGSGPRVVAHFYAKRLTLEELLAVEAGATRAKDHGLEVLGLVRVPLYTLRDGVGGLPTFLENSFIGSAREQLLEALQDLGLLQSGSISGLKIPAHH
Sequence of UniProt Q8WX92 (Q8WX92 whole entry, looked up): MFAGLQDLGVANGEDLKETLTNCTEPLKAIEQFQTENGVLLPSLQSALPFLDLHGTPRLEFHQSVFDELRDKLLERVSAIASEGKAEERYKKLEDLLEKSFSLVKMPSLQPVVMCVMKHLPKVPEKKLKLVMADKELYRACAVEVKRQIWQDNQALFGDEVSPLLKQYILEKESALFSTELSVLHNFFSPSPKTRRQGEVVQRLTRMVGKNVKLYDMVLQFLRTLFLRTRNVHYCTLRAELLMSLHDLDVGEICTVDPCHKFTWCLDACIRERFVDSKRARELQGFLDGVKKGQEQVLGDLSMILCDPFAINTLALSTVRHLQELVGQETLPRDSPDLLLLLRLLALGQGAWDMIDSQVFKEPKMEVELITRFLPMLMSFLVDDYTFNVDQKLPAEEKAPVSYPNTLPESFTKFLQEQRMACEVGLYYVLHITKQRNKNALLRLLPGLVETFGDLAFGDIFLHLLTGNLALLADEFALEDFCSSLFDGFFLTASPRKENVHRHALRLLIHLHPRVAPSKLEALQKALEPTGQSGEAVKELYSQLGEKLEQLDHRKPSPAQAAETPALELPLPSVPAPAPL
Sequence of UniProt P49757 (P49757 whole entry, looked up): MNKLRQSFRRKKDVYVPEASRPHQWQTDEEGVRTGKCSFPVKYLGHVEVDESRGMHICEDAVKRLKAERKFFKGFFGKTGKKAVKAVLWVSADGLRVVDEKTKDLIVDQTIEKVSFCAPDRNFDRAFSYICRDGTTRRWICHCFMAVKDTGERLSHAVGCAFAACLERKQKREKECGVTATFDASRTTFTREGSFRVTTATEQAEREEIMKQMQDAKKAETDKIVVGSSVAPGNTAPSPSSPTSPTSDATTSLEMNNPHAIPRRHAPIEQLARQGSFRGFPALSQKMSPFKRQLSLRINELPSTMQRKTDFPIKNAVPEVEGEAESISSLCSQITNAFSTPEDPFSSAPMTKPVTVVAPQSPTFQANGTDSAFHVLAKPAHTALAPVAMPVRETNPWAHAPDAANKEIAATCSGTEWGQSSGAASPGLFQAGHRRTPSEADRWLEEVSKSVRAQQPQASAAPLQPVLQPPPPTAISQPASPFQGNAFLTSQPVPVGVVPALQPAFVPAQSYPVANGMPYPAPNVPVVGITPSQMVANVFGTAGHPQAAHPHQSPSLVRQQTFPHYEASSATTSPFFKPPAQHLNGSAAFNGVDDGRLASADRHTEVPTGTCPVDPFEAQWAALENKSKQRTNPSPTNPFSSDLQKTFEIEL
Sequence of UniProt Q8NBF2 (Q8NBF2 whole entry, looked up): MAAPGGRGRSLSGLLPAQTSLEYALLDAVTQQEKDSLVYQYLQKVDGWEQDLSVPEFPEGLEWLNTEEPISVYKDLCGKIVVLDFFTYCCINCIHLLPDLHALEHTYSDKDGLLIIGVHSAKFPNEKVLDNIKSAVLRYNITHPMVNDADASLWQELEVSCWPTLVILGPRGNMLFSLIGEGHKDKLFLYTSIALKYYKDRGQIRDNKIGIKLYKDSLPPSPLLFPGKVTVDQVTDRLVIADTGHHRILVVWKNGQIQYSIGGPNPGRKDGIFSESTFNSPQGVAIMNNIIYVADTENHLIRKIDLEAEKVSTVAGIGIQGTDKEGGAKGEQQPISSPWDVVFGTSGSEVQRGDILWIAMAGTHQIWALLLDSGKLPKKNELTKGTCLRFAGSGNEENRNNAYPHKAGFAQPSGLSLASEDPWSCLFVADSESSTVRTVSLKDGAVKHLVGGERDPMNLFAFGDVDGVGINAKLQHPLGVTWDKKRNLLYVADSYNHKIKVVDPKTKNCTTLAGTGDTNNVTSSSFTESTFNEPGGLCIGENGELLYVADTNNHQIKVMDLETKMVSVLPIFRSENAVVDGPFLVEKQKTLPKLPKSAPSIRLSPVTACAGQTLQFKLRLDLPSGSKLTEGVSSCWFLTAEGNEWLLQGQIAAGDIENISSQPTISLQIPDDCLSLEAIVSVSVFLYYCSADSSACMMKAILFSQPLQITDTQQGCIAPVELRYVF
Sequence of UniProt Q9BW27 (Q9BW27 whole entry, looked up): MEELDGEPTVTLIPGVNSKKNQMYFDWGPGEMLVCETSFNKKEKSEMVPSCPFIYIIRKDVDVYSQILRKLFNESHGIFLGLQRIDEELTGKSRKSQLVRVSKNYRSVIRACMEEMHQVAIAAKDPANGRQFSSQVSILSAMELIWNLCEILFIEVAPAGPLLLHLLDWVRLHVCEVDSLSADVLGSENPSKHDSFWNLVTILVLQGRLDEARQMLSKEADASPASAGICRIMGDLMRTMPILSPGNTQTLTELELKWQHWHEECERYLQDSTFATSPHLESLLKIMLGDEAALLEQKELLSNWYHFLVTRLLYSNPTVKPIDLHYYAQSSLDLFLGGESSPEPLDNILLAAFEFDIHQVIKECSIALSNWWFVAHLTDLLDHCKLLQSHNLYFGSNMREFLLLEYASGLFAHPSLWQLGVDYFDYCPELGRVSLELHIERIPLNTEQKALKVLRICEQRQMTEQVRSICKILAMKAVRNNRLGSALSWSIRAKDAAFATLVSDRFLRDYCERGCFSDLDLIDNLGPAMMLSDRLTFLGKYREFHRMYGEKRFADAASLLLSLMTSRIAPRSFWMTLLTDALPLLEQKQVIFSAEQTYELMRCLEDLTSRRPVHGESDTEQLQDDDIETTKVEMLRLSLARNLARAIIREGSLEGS
Sequence of UniProt O60313 (O60313 whole entry, looked up): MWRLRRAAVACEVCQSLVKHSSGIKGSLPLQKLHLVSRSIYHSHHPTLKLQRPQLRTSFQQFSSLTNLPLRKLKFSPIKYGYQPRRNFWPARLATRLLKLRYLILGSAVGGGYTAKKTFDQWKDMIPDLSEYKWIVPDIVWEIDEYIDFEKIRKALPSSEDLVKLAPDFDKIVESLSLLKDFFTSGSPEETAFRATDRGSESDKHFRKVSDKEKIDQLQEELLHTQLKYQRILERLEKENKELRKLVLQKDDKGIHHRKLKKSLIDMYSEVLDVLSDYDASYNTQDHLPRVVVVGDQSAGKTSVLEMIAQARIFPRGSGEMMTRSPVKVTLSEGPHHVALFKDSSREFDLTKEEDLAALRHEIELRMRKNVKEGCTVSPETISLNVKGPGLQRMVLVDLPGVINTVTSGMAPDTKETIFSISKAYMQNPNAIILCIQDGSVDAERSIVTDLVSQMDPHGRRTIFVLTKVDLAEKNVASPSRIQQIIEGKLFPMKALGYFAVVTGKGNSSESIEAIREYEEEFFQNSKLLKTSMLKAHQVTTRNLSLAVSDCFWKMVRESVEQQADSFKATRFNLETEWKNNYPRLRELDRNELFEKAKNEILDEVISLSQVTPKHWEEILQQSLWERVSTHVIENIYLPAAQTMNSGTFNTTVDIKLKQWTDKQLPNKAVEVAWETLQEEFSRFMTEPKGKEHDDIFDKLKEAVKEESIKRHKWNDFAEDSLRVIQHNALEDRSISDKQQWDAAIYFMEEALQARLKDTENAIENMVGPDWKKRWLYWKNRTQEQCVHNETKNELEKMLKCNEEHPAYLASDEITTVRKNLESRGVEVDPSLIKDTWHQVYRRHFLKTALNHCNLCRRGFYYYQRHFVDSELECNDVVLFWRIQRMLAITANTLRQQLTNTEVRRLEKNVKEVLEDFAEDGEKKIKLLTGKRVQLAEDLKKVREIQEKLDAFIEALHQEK
Sequence of UniProt O43181 (O43181 whole entry, looked up): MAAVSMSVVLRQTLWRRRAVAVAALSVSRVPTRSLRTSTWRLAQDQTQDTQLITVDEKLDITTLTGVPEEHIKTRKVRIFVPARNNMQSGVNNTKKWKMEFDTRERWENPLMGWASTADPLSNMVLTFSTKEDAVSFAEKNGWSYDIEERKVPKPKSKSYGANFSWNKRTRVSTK
Sequence of UniProt Q9H081 (Q9H081 whole entry, looked up): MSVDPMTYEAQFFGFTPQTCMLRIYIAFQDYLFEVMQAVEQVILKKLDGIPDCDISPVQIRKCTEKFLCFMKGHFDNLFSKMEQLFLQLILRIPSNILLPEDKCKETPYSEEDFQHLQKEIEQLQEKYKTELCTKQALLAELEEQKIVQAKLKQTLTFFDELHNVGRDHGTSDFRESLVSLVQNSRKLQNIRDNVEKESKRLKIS
Sequence of UniProt P15559 (P15559 whole entry, looked up): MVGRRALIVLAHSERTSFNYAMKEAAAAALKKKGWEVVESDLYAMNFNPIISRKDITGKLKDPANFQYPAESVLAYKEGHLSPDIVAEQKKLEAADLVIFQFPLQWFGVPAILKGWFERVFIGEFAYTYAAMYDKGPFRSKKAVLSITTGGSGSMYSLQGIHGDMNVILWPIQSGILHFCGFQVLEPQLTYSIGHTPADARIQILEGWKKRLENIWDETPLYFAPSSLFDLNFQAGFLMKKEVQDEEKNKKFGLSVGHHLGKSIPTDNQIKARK

Target | log2 fold change [1] | log2 fold change (volasertib) | log2 fold change [2] | log2 fold change (epoxomicin) | log2 fold change [3] | log2 fold change [4] | log2 fold change [5] | log2 fold change (rosiglitazone) | log2 fold change [6] | log2 fold change [7] | log2 fold change (saracatinib) | log2 fold change (sotrastaurin) | log2 fold change (alvocidib) | log2 fold change (Tubastatin A) | log2 fold change [8] | log2 fold change (defactinib) | log2 fold change (rucaparib) | log2 fold change [9] | log2 fold change (encorafenib) | log2 fold change [10]
OPA1 isoform 2 (UniProt O60313) | -0.187 | -0.264 | 0.039 | 0.027 | -0.047 | -0.081 | 0.023 | 0.07 | -0.013 | -0.347 (active) | -0.072 | -0.005 | -0.047 | 0.054 | -0.047 | -0.024 | -0.001 | 0.064 | 0.056 | -0.047
NELFB isoform 2 (UniProt Q8WX92) | -0.176 | -0.68 (active) | 0.118 | 0.072 | -0.057 | -0.012 | 0.068 | 0.041 | -0.02 | -0.116 | -0.016 | -0.065 | -0.199 | 0.04 | -0.026 | -0.199 | -0.034 | -0.005 | 0.079 | -0.057
NQO1 (UniProt P15559) | 0.011 | 0.057 | 0.276 (active) | 0.083 | 0.159 | -0.064 | -0.005 | 0.013 | 0.356 (active) | 0.046 | -0.076 | -0.002 | -0.108 | 0.027 | 0.161 | -0.038 | -0.077 | -0.008 | 0.005 | -0.022
NHLRC2 (UniProt Q8NBF2) | 0.024 | 0.029 | -0.026 | -0.06 | -0.037 | -0.109 | 0.003 | 0.01 | -0.064 | -0.272 (active) | -0.026 | 0.039 | -0.037 | -0.072 | -0.055 | -0.039 | -0.016 | 0.059 | -0.045 | 0.146
MIS12 (UniProt Q9H081) | -0.072 | -0.36 (active) | 0.012 | 0.026 | -0.034 | -0.007 | 0.055 | 0.04 | -0.107 | -0.039 | 0.04 | -0.014 | -0.145 | 0.031 | 0.002 | -0.143 | 0.021 | -0.006 | 0.021 | -0.052
NEU1 (UniProt Q99519) | -0.184 | -0.501 (active) | 0.059 | 0.113 | -0.04 | 0.052 | 0.012 | 0.032 | 0.015 | -0.079 | -0.044 | 0 | -0.033 | 0.028 | -0.113 | -0.011 | -0.012 | -0.011 | -0.012 | -0.019
NOP58 (UniProt Q9Y2X3) | 0.095 | -0.066 | 0.057 | -0.263 | 0.005 | 0.192 | 0.052 | -0.052 | 0.234 | 0.2 | -0.044 | -0.008 | 0.075 | 0.014 | -0.058 | -0.004 | 0.304 | -0.01 | 0.106 | -0.076
MTHFD1 (UniProt P11586) | -0.074 | -0.002 | 0.035 | 0.067 | -0.011 | -0.159 | 0.051 | 0.024 | -0.057 | 0.004 | 0.004 | 0.018 | -0.055 | -0.009 | 0.003 | -0.046 | -0.032 | 0.058 | 0.04 | -0.036
NUP85 (UniProt Q9BW27) | -0.158 | -0.561 (active) | -0.008 | 0.022 | -0.024 | -0.01 | -0.004 | 0.019 | -0.038 | -0.045 | 0.027 | -0.026 | -0.023 | -0.001 | -0.021 | -0.097 | -0.047 | -0.034 | 0.025 | 0.003
MRPS2 (UniProt Q9Y399) | -0.048 | 0.037 | 0.053 | 0.02 | -0.01 | -0.045 | 0.031 | -0.003 | 0.016 | 0.044 | -0.243 | -0.145 | 0.005 | 0.036 | -0.021 | 0.034 | 0.104 | 0.035 | 0.084 | -0.088
MRPS5 (UniProt P82675) | 0.005 | -0.066 | 0.181 | 0.077 | -0.048 | -0.05 | -0.037 | -0.005 | 0.032 | 0.102 | -0.094 | -0.124 | -0.042 | -0.009 | -0.024 | 0.068 | 0.129 | 0.161 | 0.072 | -0.068
NDUFS4 (UniProt O43181) | 0.052 | 0.074 | -0.037 | -0.025 | -0.007 | 0.071 | -0.079 | -0.046 | 0.033 | -0.013 | 0.117 | 0.1 | 0.049 | -0.082 | -0.025 | 0.035 | 0.011 | -0.074 | -0.051 | 0.079
NUMB (UniProt P49757) | -0.017 | 0.057 | 0.02 | -0.013 | 0.009 | -0.045 | -0.024 | 0.053 | -0.007 | -0.202 | 0.033 | -0.266 (active) | -0.095 | -0.014 | -0.027 | -0.044 | 0.01 | 0.065 | 0.081 | 0
MRPS33 (UniProt Q9Y291) | 0.016 | 0.025 | 0.057 | -0.012 | 0 | -0.011 | -0.01 | -0.007 | -0.001 | 0.017 | -0.033 | -0.077 | -0.038 | 0.02 | -0.018 | 0.087 | 0.119 | 0.04 | 0.024 | 0.02
MUL1 (UniProt Q969V5) | 0.061 | 0 | 0.045 | 0.04 | -0.004 | 0.014 | -0.028 | 0.052 | -0.004 | -0.115 | 0.054 | 0.079 | -0.013 | 0.047 | 0.056 | 0.059 | 0.072 | -0.018 | -0.074 | 0.079
NUDT16 (UniProt Q96DE0) | 0.038 | 0.033 | -0.059 | 0.009 | -0.019 | -0.073 | -0.011 | -0.048 | -0.069 | -0.035 | 0.063 | -0.031 | -0.075 | 0.009 | -0.057 | -0.024 | 0.009 | -0.004 | -0.017 | -0.05
